Measurements as given in PubChem BioAssay AID1159580 (chemical genetic matrix, 2015).
Several values for one entry are separate records, joined by “and”; a condition that tells them apart may be missing. Equal values may be shown once. In all, about 5,500 compounds went through this assay and about 2,000 (36%) were called active. Roughly 18% stayed inconclusive and do not appear here. Cut-off read from the data, not from the text of the source: active = normalized growth mostly below about 0.91 (no sharp cut-off); inconclusive = no clear call, values can overlap the other calls; inactive = mostly above about 0.92. This is one part of the list.

Assay: chemical genetic growth profiling, strain panel (AID 1159580);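 note: tested at 20 µM; growth read once vehicle control cultures reached saturation at 30 °C; 1 = growth at the plate median or of vehicle wells; lower values mean less growth of the strain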
Conditions: S. cerevisiae deletion strains, growth OD

Measured: normalized growth

CN1CCC(OC(c2ccccc2)c2ccccc2)CC1
inactive: locus YAL013W, strain DEP1, hits give low values 0.98 | locus YAL021C, strain ccr4, hits give low values 0.974 | locus YAL026C, strain drs2, hits give low values 0.972 | locus YAL030W, strain snc1, hits give low values 0.987 | locus YBL061C, strain skt5, hits give low values 1 | locus YBR009C, strain hhf1, hits give low values 0.983 | locus YBR021W, strain FUR4, hits give low values 0.985 | locus YBR023C, strain chs3, hits give low values 1.02 | locus YBR171W, strain sec66, hits give low values 0.99 | locus YBR229C, strain ROT2, hits give low values 0.977 | locus YBR231C, strain swc5, hits give low values 0.976 | locus YBR279W, strain paf1, hits give low values 1.01 | locus YCL011C, strain gbp2, hits give low values 0.998 | locus YCL016C, strain dcc1, hits give low values 1.04 | locus YCL029C, strain bik1, hits give low values 0.995 | locus YCL061C, strain MRC1, hits give low values 1 | locus YCL069W, strain vba3, hits give low values 0.973 | locus YCR088W, strain abp1, hits give low values 0.989 | locus YDL005C, strain med2, hits give low values 0.975 | locus YDL035C, strain GPR1, hits give low values 1.03 | locus YDL040C, strain nat1, hits give low values 0.975 | locus YDL074C, strain BRE1, hits give low values 0.976 | locus YDL101C, strain DUN1, hits give low values 0.973 | locus YDL134C, strain PPH21, hits give low values 1.02 | locus YDL185W, strain tfp1, hits give low values 0.984 | locus YDL192W, strain arf1, hits give low values 0.983 | locus YDR001C, strain nth1, hits give low values 0.984 | locus YDR069C, strain doa4, hits give low values 0.977 | locus YDR101C, strain arx1, hits give low values 0.987 | locus YDR137W, strain rgp1, hits give low values 1.03 | locus YDR159W, strain sac3, hits give low values 0.969 | locus YDR162C, strain NBP2, hits give low values 1.01 | locus YDR195W, strain ref2 0.973 | locus YDR297W, strain sur2, hits give low values 0.988 | locus YDR318W, strain mcm21, hits give low values 0.978 | locus YDR334W, strain swr1, hits give low values 0.982 | locus YDR335W, strain msn5, hits give low values 0.996 | locus YDR388W, hits give low values 0.992 | locus YDR392W, strain spt3, hits give low values 0.935 | locus YDR502C, strain sam2, hits give low values 1.01 | locus YEL003W, strain gim4, hits give low values 0.956 | locus YEL037C, strain rad23, hits give low values 0.97 | locus YEL061C, strain CIN8 (second series), hits give low values 0.965 | locus YEL061C, strain CIN8, hits give low values 0.995 | locus YER015W, strain faa2, hits give low values 0.99 | locus YER016W, strain bim1, hits give low values 0.977 | locus YER110C, hits give low values 0.972 | locus YER111C, strain swi4, hits give low values 0.984 | locus YER155C, strain BEM2 (second series), hits give low values 0.977 | locus YER155C, strain BEM2, hits give low values 0.988 | locus YER167W, strain BCK2, hits give low values 0.99 | locus YFR010W, strain ubp6, hits give low values 0.963 | locus YGL078C, strain dbp3, hits give low values 0.985 | locus YGL086W, strain mad1, hits give low values 0.987 | locus YGL167C, strain pmr1, hits give low values 1 | locus YGL173C, strain kem1, hits give low values 0.994 | locus YGL227W, strain vid30, hits give low values 0.983 | locus YGL240W, strain doc1, hits give low values 0.982 | locus YGL248W, strain PDE1, hits give low values 0.964 | locus YGL253W, strain hxk2, hits give low values 0.987 | locus YGR078C, strain PAC10, hits give low values 0.985 | locus YGR135W, strain pre9, hits give low values 0.951 | locus YGR252W, strain gcn5, hits give low values 0.925 | locus YHR013C, strain ard1, hits give low values 0.994 | locus YHR027C, strain rpn1, hits give low values 0.993 | locus YHR030C, strain SLT2, hits give low values 0.998 and 0.996 | locus YHR079C, strain IRE1 (second series), hits give low values 0.991 | locus YHR079C, strain IRE1, hits give low values 1.02 | locus YHR094C, strain hxt1, hits give low values 0.998 | locus YHR129C, strain ARP1, hits give low values 0.99 | locus YHR142W, strain chs7, hits give low values 1.01 | locus YHR200W, strain rpn10, hits give low values 0.987 | locus YIL066C, strain RNR3, hits give low values 1.01 | locus YIL073C, strain SPO22, hits give low values 1.01 | locus YIL125W, strain kgd1, hits give low values 0.994 | locus YIR030C, strain dcg1, hits give low values 0.984 | locus YJL092W, strain hpr5, hits give low values 0.98 | locus YJL095W, strain BCK1 (second series), hits give low values 0.988 | locus YJL095W, strain BCK1, hits give low values 0.961 and 1 | locus YJL115W, strain asf1, hits give low values 0.98 | locus YJL129C, strain trk1, hits give low values 0.984 | locus YJL134W, strain LCB3, hits give low values 0.984 | locus YJL154C, strain vps35, hits give low values 0.978 | locus YJL164C, strain tpk1, hits give low values 0.987 | locus YJL166W, strain qcr8, hits give low values 1.01 | locus YJL168C, strain set2, hits give low values 0.988 | locus YJL187C, strain SWE1 (second series), hits give low values 0.972 | locus YJL187C, strain SWE1, hits give low values 0.983 | locus YJR043C, strain POL32, hits give low values 1.03 | locus YJR066W, strain TOR1, hits give low values 0.973 | locus YKL009W, strain mrt4, hits give low values 0.974 | locus YKL068W, hits give low values 0.983 | locus YKL085W, strain MDH1 (second series), hits give low values 1 | locus YKL085W, strain MDH1, hits give low values 1 | locus YKL160W, strain elf1, hits give low values 1.03 | locus YKR001C, strain vps1, hits give low values 0.996 | locus YKR026C, strain gcn3, hits give low values 0.989 | locus YKR091W, strain srl3, hits give low values 0.991 | locus YLL001W, strain dnm1, hits give low values 1.01 | locus YLL026W, hits give low values 0.991 | locus YLL041C, strain sdh2, hits give low values 0.985 | locus YLR027C, strain aat2, hits give low values 0.995 | locus YLR039C, strain RIC1, hits give low values 1.15 | locus YLR058C, strain SHM2, hits give low values 0.992 | locus YLR102C, strain apc9, hits give low values 0.999 | locus YLR113W, strain HOG1, hits give low values 1.01 | locus YLR221C, strain rsa3, hits give low values 1.04 | locus YLR258W, strain gsy2, hits give low values 1.01 | locus YLR262C, strain YPT6 (second series), hits give low values 1.03 | locus YLR262C, strain YPT6, hits give low values 1.09 | locus YLR268W, strain sec22, hits give low values 0.992 | locus YLR320W, strain mms22, hits give low values 1.05 | locus YLR330W, strain CHS5, hits give low values 0.987 | locus YLR342W, strain FKS1 (second series), hits give low values 1.01 | locus YLR342W, strain FKS1, hits give low values 0.989 | locus YLR357W, strain rsc2, hits give low values 0.96 | locus YLR370C, strain arc18, hits give low values 1.01 | locus YLR371W, strain rom2, hits give low values 1 | locus YLR384C, strain iki3, hits give low values 0.994 | locus YLR418C, strain cdc73, hits give low values 0.956 | locus YML016C, strain PPZ1, hits give low values 0.983 | locus YML032C, strain rad52, hits give low values 1.02 | locus YML120C, strain ndi1, hits give low values 1.01 | locus YML124C, strain tub3, hits give low values 1.02 | locus YMR058W, strain fet3, hits give low values 0.978 | locus YMR078C, strain ctf18, hits give low values 0.98 | locus YMR125W, strain sto1, hits give low values 0.961 | locus YMR129W, hits give low values 0.977 | locus YMR205C, strain PFK2, hits give low values 1.03 | locus YMR223W, strain ubp8, hits give low values 0.968 | locus YMR231W, strain pep5, hits give low values 0.996 | locus YMR263W, strain SAP30, hits give low values 0.971 | locus YMR307W, strain GAS1, hits give low values 1.14 | locus YNL067W, strain RPL9B, hits give low values 0.974 | locus YNL071W, strain lat1, hits give low values 0.983 | locus YNL183C, strain NPR1, hits give low values 0.964 | locus YNL209W, strain ssb2, hits give low values 0.988 | locus YNL233W, strain BNI4, hits give low values 0.975 | locus YNL248C, strain rpa49, hits give low values 0.98 | locus YNL250W, strain rad50, hits give low values 0.969 | locus YNL271C, strain bni1, hits give low values 0.984 | locus YNL298W, strain CLA4, hits give low values 0.985 | locus YNL307C, strain MCK1, hits give low values 0.992 | locus YNL322C, strain KRE1 (second series), hits give low values 1.01 | locus YNL322C, strain KRE1, hits give low values 1.01 | locus YNR049C, strain mso1, hits give low values 0.989 | locus YNR052C, strain pop2, hits give low values 0.984 | locus YOL006C, strain TOP1, hits give low values 0.946 | locus YOL012C, strain htz1 0.957 | locus YOL147C, strain pex11, hits give low values 0.986 | locus YOR001W, strain rrp6, hits give low values 0.937 | locus YOR061W, strain CKA2, hits give low values 1 | locus YOR069W, strain VPS5, hits give low values 0.992 | locus YOR070C, strain gyp1, hits give low values 0.998 | locus YOR080W, strain dia2, hits give low values 1 | locus YOR083W, strain WHI5, hits give low values 1.04 | locus YOR106W, strain vam3, hits give low values 1.03 | locus YOR136W, strain idh2, hits give low values 0.983 | locus YOR144C, strain elg1, hits give low values 0.983 | locus YOR184W, strain ser1, hits give low values 1.01 | locus YOR231W, strain MKK1, hits give low values 1.01 | locus YOR265W, strain rbl2, hits give low values 1.01 | locus YOR270C, strain vph1, hits give low values 0.999 | locus YOR290C, strain snf2, hits give low values 0.93 | locus YOR316C, strain cot1, hits give low values 0.985 | locus YPL051W, strain arl3, hits give low values 1.02 | locus YPL055C, strain LGE1, hits give low values 0.994 | locus YPL078C, strain atp4, hits give low values 1.02 | locus YPL106C, strain sse1, hits give low values 0.985 | locus YPL240C, strain hsp82, hits give low values 1.01 | locus YPL241C, strain CIN2, hits give low values 0.991 | locus YPL256C, strain CLN2, hits give low values 1.02 | locus YPR119W, strain clb2, hits give low values 0.986 | locus YPR141C, strain kar3, hits give low values 0.965 | locus YPR163C, strain tif3, hits give low values 0.987 | locus YPR167C, strain met16, hits give low values 0.99 | strain wtn01, hits give low values 0.974
